Results filed as inconclusive are left out. The source made the active and inactive calls. Unless noted, calls come from the whole dose curve; as a rule, active = well fitted inhibition curve with a large enough effect; inconclusive = small, poorly fitted or top-dose-only effect, or effect the other way; inactive = flat fitted curve, though single readings scatter.
System: not listed separately
Assay: qHTS for Inhibitors of Plasmodium falciparum (CP250) proliferation (AID 504320); note: potency is the fitted concentration of half-maximal effect
Settings: P. falciparum CP250 in erythrocytes, SYBR Green DNA, 72 h; series mostly up to 6.7 µM
Outline: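 Erythrocytes infected with P. falciparum line (0.3% parasitemia, 2.5% hematocrit final) incubated with compounds 72 h at 37 °C, 5% CO2; SYBR Green lysis buffer added, fluorescence read next day. Normalized to 0.29 uM artemisinin and DMSO.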

Potency, inactive:
C[C@@H]1CC[C@H]2C(=O)N(Cc3cccc([N+](=O)[O-])c3)C[C@@H](O)CN2[C@@H]1c1ccc(Br)cc1
COc1ccc2c(c1)O[C@@H](c1ccc3c(c1)OCO3)[C@H](OC(=O)Nc1ccc(C)c(Br)c1)C2=O
CCN1C(=NCCCCO)NC(c2cccc(C(F)(F)F)c2)C(C(=O)OC)=C1C (stereo not drawn)
O=C1Nc2cccc(Br)c2[C@@]12O[C@H](COc1ccccc1)CC1=CCC[C@H]12
C#CCN1C(=O)CC[C@@]23C1=NC(C(=O)OC)=C(C(=O)OC)[C@@H]2N(CC=C(C)C)c1ccccc13
CCN1C(=O)[C@@H]2[C@H]3[C@H](O)[C@H](O)CC(=NOC[C@H]4O[C@H](c5ccccc5)C=C[C@H]4Oc4ccc(OC)cc4)[C@@H]3CC[C@H]2C1=O
CCCCCCCC1=Cc2ccc(F)cc2C(C(C(C)=O)C(=O)OC)N1C(=O)OC (stereo not drawn)
COC(=O)C1=C(C(=O)OC)[C@@H]2N(C)c3ccccc3[C@@]23CCC(=O)N(Cc2ccc(OC)cc2)C3=N1
COc1ccc(COC(=O)NN=C2C[C@@H](O)[C@@H](O)[C@@H]3[C@H]4C(=O)N(C[C@@H]5CCCO5)C(=O)[C@@H]4CC[C@@H]23)cc1
COC(=O)CC=C1c2ccccc2C[C@H](OC)[C@@H]1C
C[C@H](O)CON1C(=O)c2ccccc2C1=O
CC(C)CON=C1C[C@@H](O)[C@@H](O)[C@@H]2[C@H]3C(=O)N(Cc4ccc5c(c4)OCO5)C(=O)[C@@H]3CC[C@@H]12
O=C1[C@H]2[C@@H]3[C@@H](O)[C@H](O)CC(=NOCc4ccccc4)[C@H]3CC[C@H]2C(=O)N1C1CCCCC1
COc1ccc([C@]23Cc4cc(OC)c(OC)cc4[C@H](O2)C2=C(CC4(CCCCC4)OC2=O)O3)cc1
Cc1ccc2[nH]c3nc(CCCn4ccnc4-c4ccccc4)nnc3c2c1
C=CCN1c2ccccc2[C@]23CCC(=O)N(CCCOC(C)C)C2=NC(C(=O)OC)=C(C(=O)OC)[C@H]13
COC(=O)N[C@H](C[N+](=O)[O-])c1cccc(C)c1
CC=COC(=O)N[C@@H](c1ccccc1)[C@]1(C(=O)OCC)CCCC1=O
COc1cc(CCN2C(=O)NC(c3ccccc3)C(C(C)=O)=C2C)cc(OC)c1OC (stereo not drawn)
C[C@@H]1C=CCC(=O)N[C@@H](c2ccccc2)[C@H](C)C=CCC(=O)N[C@@H]1c1ccccc1
COc1ccc(C=CNC(=O)c2ccc(OC)cc2)cc1
COc1ccc2c(c1)C(=O)[C@H](OC(=O)N[C@H]1CCCc3ccccc31)[C@@H](c1ccc(OC)c(Br)c1)O2
COC(=O)C1(C(=O)OC)C[C@@H]2CON=C2[C@@H]1c1ccccc1
COC(=O)[C@@H]1[C@@H](c2ccccc2)NC(=O)N(CCc2cc(OC)c(OC)c(OC)c2)[C@@H]1C
C=CC[C@@H]1C=CC(ON=CC[C@@H]2C=C[C@@H](OC(C)=O)[C@@H](COC(C)=O)O2)[C@H](CO)O1 (stereo partly drawn)
C[C@H](NC(=O)N1CCc2nc(COc3ccccc3)c3c(c2C1)CO[C@@H](C)C3)c1ccccc1
COCC(=O)C(C(=O)OC)[C@H](CCc1ccccc1)NC(=O)OC (stereo partly drawn)
COc1ccc(NC(=O)N2CCc3nc(-c4ccc(OC)cc4C)c4c(c3C2)CO[C@@H](c2ccccc2)C4)cc1
COC1=C[C@H](C(=O)N2CCCC2)[C@H](C)[C@@H](c2ccccc2)CC1=O
COC(=O)C1=C(C(=O)OC)[C@@H]2N(CC=C(C)C)c3ccccc3[C@@]23CCC(=O)N(CCc2ccccn2)C3=N1
COc1ccc2c(c1)O[C@H](c1ccc3c(c1)OCO3)[C@@H](OC(=O)NCc1ccc3c(c1)OCO3)C2=O
COC(=O)CC1c2ccccc2C(Cc2ccc3c(c2)OCO3)=C(C)N1C(=O)OC (stereo not drawn)
COCCN1C(=O)NC(c2ccc(Br)cc2)C(C(C)=O)=C1C (stereo not drawn)
COC(=O)C1=NOC2(C=C(Br)C(OC)=C(Br)C2=O)C1 (stereo not drawn)
COc1ccc(N2C=C3C(=O)C(C)(OC(=O)C4CCCC4)C(=O)C=C3C=C2c2ccsc2)cc1 (stereo not drawn)
COC(=O)C(C(C)=O)C(=O)C(Cc1ccccc1)NC(=O)OCc1ccccc1 (stereo not drawn)
COC(=O)CC=C[C@@H](C)[C@@H](C=NOC[C@@H](O)COCc1ccco1)NS(=O)(=O)c1ccc(C)cc1
COC(=O)CC=C[C@@H](C)[C@@H](C=NOC[C@@H](O)COCc1ccco1)OC

Potency, active:
COC(=O)C1=C(C)N(Cc2ccccc2)C(=NCCc2ccccn2)NC1c1cccc(C(F)(F)F)c1 (stereo not drawn) 849 nM

Target: Atrial natriuretic peptide receptor 1 (Homo sapiens) (UniProt P16066)
Sequence (P16066 whole entry, looked up): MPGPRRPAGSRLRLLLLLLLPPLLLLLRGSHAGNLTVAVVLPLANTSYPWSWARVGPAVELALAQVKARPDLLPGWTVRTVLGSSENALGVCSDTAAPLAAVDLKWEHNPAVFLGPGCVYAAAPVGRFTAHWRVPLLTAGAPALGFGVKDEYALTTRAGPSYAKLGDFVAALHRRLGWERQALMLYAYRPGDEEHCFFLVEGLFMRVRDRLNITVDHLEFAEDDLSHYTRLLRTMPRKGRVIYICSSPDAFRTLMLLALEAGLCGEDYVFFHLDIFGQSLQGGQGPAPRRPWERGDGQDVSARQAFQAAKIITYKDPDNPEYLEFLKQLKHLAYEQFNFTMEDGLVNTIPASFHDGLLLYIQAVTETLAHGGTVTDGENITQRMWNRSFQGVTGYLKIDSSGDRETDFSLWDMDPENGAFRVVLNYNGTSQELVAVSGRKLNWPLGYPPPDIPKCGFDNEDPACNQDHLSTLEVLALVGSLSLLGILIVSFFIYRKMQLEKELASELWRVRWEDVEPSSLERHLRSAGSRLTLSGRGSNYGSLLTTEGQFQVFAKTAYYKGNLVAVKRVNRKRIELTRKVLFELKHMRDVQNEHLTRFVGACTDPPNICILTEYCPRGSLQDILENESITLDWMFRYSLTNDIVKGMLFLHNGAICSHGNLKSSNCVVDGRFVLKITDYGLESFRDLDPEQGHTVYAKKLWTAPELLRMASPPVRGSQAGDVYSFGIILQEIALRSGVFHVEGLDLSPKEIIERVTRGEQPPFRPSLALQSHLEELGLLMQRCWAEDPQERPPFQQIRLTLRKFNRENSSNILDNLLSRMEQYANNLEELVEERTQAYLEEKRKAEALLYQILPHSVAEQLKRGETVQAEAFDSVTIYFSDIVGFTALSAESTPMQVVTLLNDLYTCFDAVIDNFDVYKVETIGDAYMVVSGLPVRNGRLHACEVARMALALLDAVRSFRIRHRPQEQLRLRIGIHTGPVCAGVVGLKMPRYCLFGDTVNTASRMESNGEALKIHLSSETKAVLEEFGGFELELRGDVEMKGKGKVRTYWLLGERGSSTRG
Assay: Natriuretic polypeptide receptor (hNpr1) antagonism - Pilot CMLD screen (AID 1347052; calls by dose curve;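 note: HEK293 cells with hNpr1 stimulated by hNppA peptide at 0.1 nM; cGMP level read as GloSensor luciferase luminescence after agonist stimulation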)
Settings: HEK293 hNpr1 GloSensor cGMP luminescence, ANP-stimulated; series mostly up to 9.22 µM

Potency, inactive:
C[C@@H]1CC[C@H]2C(=O)N(Cc3cccc([N+](=O)[O-])c3)C[C@@H](O)CN2[C@@H]1c1ccc(Br)cc1
COc1ccc2c(c1)O[C@@H](c1ccc3c(c1)OCO3)[C@H](OC(=O)Nc1ccc(C)c(Br)c1)C2=O
CCN1C(=NCCCCO)NC(c2cccc(C(F)(F)F)c2)C(C(=O)OC)=C1C (stereo not drawn)
O=C1Nc2cccc(Br)c2[C@@]12O[C@H](COc1ccccc1)CC1=CCC[C@H]12
C#CCN1C(=O)CC[C@@]23C1=NC(C(=O)OC)=C(C(=O)OC)[C@@H]2N(CC=C(C)C)c1ccccc13
CCN1C(=O)[C@@H]2[C@H]3[C@H](O)[C@H](O)CC(=NOC[C@H]4O[C@H](c5ccccc5)C=C[C@H]4Oc4ccc(OC)cc4)[C@@H]3CC[C@H]2C1=O
CCCCCCCC1=Cc2ccc(F)cc2C(C(C(C)=O)C(=O)OC)N1C(=O)OC (stereo not drawn)
COC(=O)C1=C(C(=O)OC)[C@@H]2N(C)c3ccccc3[C@@]23CCC(=O)N(Cc2ccc(OC)cc2)C3=N1
COc1ccc(COC(=O)NN=C2C[C@@H](O)[C@@H](O)[C@@H]3[C@H]4C(=O)N(C[C@@H]5CCCO5)C(=O)[C@@H]4CC[C@@H]23)cc1
COC(=O)CC=C1c2ccccc2C[C@H](OC)[C@@H]1C
C[C@H](O)CON1C(=O)c2ccccc2C1=O
CC(C)CON=C1C[C@@H](O)[C@@H](O)[C@@H]2[C@H]3C(=O)N(Cc4ccc5c(c4)OCO5)C(=O)[C@@H]3CC[C@@H]12
O=C1[C@H]2[C@@H]3[C@@H](O)[C@H](O)CC(=NOCc4ccccc4)[C@H]3CC[C@H]2C(=O)N1C1CCCCC1
COc1ccc([C@]23Cc4cc(OC)c(OC)cc4[C@H](O2)C2=C(CC4(CCCCC4)OC2=O)O3)cc1
Cc1ccc2[nH]c3nc(CCCn4ccnc4-c4ccccc4)nnc3c2c1
C=CCN1c2ccccc2[C@]23CCC(=O)N(CCCOC(C)C)C2=NC(C(=O)OC)=C(C(=O)OC)[C@H]13
COC(=O)N[C@H](C[N+](=O)[O-])c1cccc(C)c1
CC=COC(=O)N[C@@H](c1ccccc1)[C@]1(C(=O)OCC)CCCC1=O
COc1cc(CCN2C(=O)NC(c3ccccc3)C(C(C)=O)=C2C)cc(OC)c1OC (stereo not drawn)
C[C@@H]1C=CCC(=O)N[C@@H](c2ccccc2)[C@H](C)C=CCC(=O)N[C@@H]1c1ccccc1
COc1ccc(C=CNC(=O)c2ccc(OC)cc2)cc1
COc1ccc2c(c1)C(=O)[C@H](OC(=O)N[C@H]1CCCc3ccccc31)[C@@H](c1ccc(OC)c(Br)c1)O2
COC(=O)C1(C(=O)OC)C[C@@H]2CON=C2[C@@H]1c1ccccc1
COC(=O)[C@@H]1[C@@H](c2ccccc2)NC(=O)N(CCc2cc(OC)c(OC)c(OC)c2)[C@@H]1C
C=CC[C@@H]1C=CC(ON=CC[C@@H]2C=C[C@@H](OC(C)=O)[C@@H](COC(C)=O)O2)[C@H](CO)O1 (stereo partly drawn)
COC(=O)C1=C(C)N(Cc2ccccc2)C(=NCCc2ccccn2)NC1c1cccc(C(F)(F)F)c1 (stereo not drawn)
C[C@H](NC(=O)N1CCc2nc(COc3ccccc3)c3c(c2C1)CO[C@@H](C)C3)c1ccccc1
COCC(=O)C(C(=O)OC)[C@H](CCc1ccccc1)NC(=O)OC (stereo partly drawn)
COc1ccc(NC(=O)N2CCc3nc(-c4ccc(OC)cc4C)c4c(c3C2)CO[C@@H](c2ccccc2)C4)cc1
COC1=C[C@H](C(=O)N2CCCC2)[C@H](C)[C@@H](c2ccccc2)CC1=O
COC(=O)C1=C(C(=O)OC)[C@@H]2N(CC=C(C)C)c3ccccc3[C@@]23CCC(=O)N(CCc2ccccn2)C3=N1
COc1ccc2c(c1)O[C@H](c1ccc3c(c1)OCO3)[C@@H](OC(=O)NCc1ccc3c(c1)OCO3)C2=O
COC(=O)CC1c2ccccc2C(Cc2ccc3c(c2)OCO3)=C(C)N1C(=O)OC (stereo not drawn)
COCCN1C(=O)NC(c2ccc(Br)cc2)C(C(C)=O)=C1C (stereo not drawn)
COC(=O)C1=NOC2(C=C(Br)C(OC)=C(Br)C2=O)C1 (stereo not drawn)
COc1ccc(N2C=C3C(=O)C(C)(OC(=O)C4CCCC4)C(=O)C=C3C=C2c2ccsc2)cc1 (stereo not drawn)
COC(=O)C(C(C)=O)C(=O)C(Cc1ccccc1)NC(=O)OCc1ccccc1 (stereo not drawn)
COC(=O)CC=C[C@@H](C)[C@@H](C=NOC[C@@H](O)COCc1ccco1)NS(=O)(=O)c1ccc(C)cc1
COC(=O)CC=C[C@@H](C)[C@@H](C=NOC[C@@H](O)COCc1ccco1)OC

— PubChem BioAssay (NCATS)
